A selection: hits, their analogues and other compounds. The true share with any hit is near 7.9%.
HT1080 IDH1KD tx = HT-1080 IDH1 knockdown cell toxicity (counter line). Potency, µM (top dose mostly 46.1 µM), inactives show at the highest dose activity, negative = toxicity, actives largely listed as cytotoxic. hit rate 2% among 360,000. HT-1080 IDH1 knockdown viability, ATP luminescence, 48 h;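 also: 0% = DMSO wells and -100% = cell-free medium wells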
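Cytotoxicity counter-line: IDH1KD HT-1080, 48 h, CellTiter-Glo. Curves classed by r2, magnitude and activity.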
MCF10A rerep = DNA re-replication induction in MCF 10a cells; MCF 10A DNA re-replication, Hoechst nuclear intensity, 48 h; Potency, µM (titrated, usually from 46.1 µM), for inactives: at the top dose activity, positive = re-replication, hits mostly activators; hit rate 2.9% among 350,000; AID 624296; also: % of control where 0% means no effect; nearly all actives have a fitted effect of over 50% in size
KB-V1 cytotox = KB-V1 MDR subline cytotoxicity | KB-V1 MDR cells viability, CellTiter-Glo, 72 h | Potency, µM (doses to about 46.1 µM), hits mostly cytotoxic | hit rate 3.4% among 400,000 | AID 1347076; also: % is scaled to controls: 0 for no effect and ±100 for the full control effect; nearly all actives have a fitted effect of over 60% in size
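KB-V1, DMEM (no phenol red) + 10% FBS; cpd pin-transferred, titration series; 72 h, 37 degrees C; CellTiter-Glo, luminescence. Data normalized, curve-fit.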
HT1080NT lethal = kills 2HG-producing HT-1080-NT fibrosarcoma cells; HT-1080-NT fibrosarcoma viability, CellTiter-Glo ATP luminescence, 48 h; Potency, µM (highest dose often 46.1 µM), inactives show at the highest dose activity, negative = less viability, usual class: cytotoxic; hit rate 1.6% among 360,000; AID 686970;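 also: NT is the 2HG producing partner of a matched IDH1 knockdown line; 0% = DMSO-treated cells and -100% = media-only wells without cells; nearly all actives have a fitted effect of over 55% in size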
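Read-out is CellTiter-Glo luminescence after 10 minutes at room temperature, following 48 hours' compound treatment of HT-1080-NT cells (750 cells/well, RPMI, 5% FBS, 37 degrees C).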
KB-3-1 cytotox = KB-3-1 parental cell cytotoxicity; Potency, µM (doses to about 46.1 µM), most hits filed as cytotoxic; hit rate 1.4% among 400,000; KB-3-1 viability, CellTiter-Glo ATP luminescence, 72 h; also: % is scaled to controls: 0 for no effect and ±100 for the full control effect; nearly all actives have a fitted effect of over 60% in size
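Using CellTiter-Glo luminescence, growth of non-resistant KB-3-1 adenocarcinoma cells is assessed 72 h after pin-tool compound addition at 37 °C. Normalized responses across the concentration series yield fitted curves.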
SW480 rerep = induces DNA re-replication in SW480 colon adenocarcinoma cells | SW480 DNA re-replication, Hoechst DNA content imaging, 48 h | Potency, µM (top dose mostly 46.1 µM), for the others: at the highest dose re-replication activation, hits mostly activators | hit rate 1.8% among 340,000; also: % of control where 0% means no effect; nearly all actives have a fitted effect of over 55% in size
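SW480 cells exposed to compounds for 48 hr at 37 C, 5% CO2, then Hoechst-stained 40 min. Nuclear DNA content imaged by fluorescence scanning (405 nm excitation, 500-530 nm emission); re-replication scored as increased high-intensity nuclei.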
* marks the source's active call; other numbers are inactive results; i = inactive; u = inconclusive; x = no result given; [ ] = remark or other dose. Calls follow the shape of the dose curve; as a rule, active = well fitted curve in the direction sought with a large enough effect; inconclusive = small, poorly fitted or top-dose-only effect, or another doubt; inactive = no such curve, though single readings can be large; an effect the other way counts as inactive or inconclusive. Potency is read from the fitted curve at half-maximal effect.

SMILES	HT1080 IDH1KD tx	MCF10A rerep	KB-V1 cytotox	HT1080NT lethal	KB-3-1 cytotox	SW480 rerep
CC(CN1CCN(CCOCCO)CC1)CN1c2ccccc2Sc2ccc(Cl)cc21 (configuration not stated)	u	x	i	23µM*	u	x
N=c1c2c(ncn1Cc1ccco1)Oc1ccc3ccccc3c1C2c1ccccc1 (configuration not stated)	23µM*	16µM*	7.3µM*	16µM*	u	u
O=C(Nc1ccn(CCCN2CCC(N3CCOCC3)CC2)c(=O)n1)OCc1ccccc1	1%	x	i	-3%	i	x
Cc1ccc2nc(-c3ccc(F)cc3)c(Cc3cccc(Cl)c3)n2c1	u	x	u	u	i	x
COc1ccc(/C=C/C(=O)OCC(=O)N2CCCC2)c(OC)c1	20%	2%	12µM*	10%	i	-3%
CCOC(=O)C1CCCN(c2nc3c(S(=O)(=O)c4ccc(CC)cc4)nnn3c3ccsc23)C1 (configuration not stated)	x	x	i	x	i	x
COc1ccc(-n2cnnc2SCC(=O)NC2CCCCC2)cc1	-10%	1%	23µM*	-7%	i	3%
Cc1cc(Nc2ncc(Cl)cc2Cl)n(-c2ccccc2C)n1	-24%	u	i	-13%	i	u
COc1cc(C)cc2oc(=O)c(CC(=O)NCCc3ccc(Cl)cc3)c(C)c12	x	x	u	x	i	x
O=C(NCC1CCCO1)c1coc2nc3ccccc3nc12 (configuration not stated)	u	21µM*	u	u	i	11%
CCN(CC)C(=O)C1CCCc2c1[nH]c1ccc(Cl)cc21 (configuration not stated)	-23%	-7%	i	-21%	6.5µM*	-8%
COc1ccc(-c2noc(N3CCN(c4cccc(Cl)c4)CC3)n2)cc1OC	x	x	u	x	i	x
Cc1ccc(S(=O)(=O)CCC(=O)NC2CCCC2)cc1	13%	1%	i	3%	i	21µM*
Cc1ccc(-n2cc(CNCCc3cscn3)c(-c3ccc(F)cc3)n2)cc1	21µM*	u	i	21µM*	i	84%
CCCN1CCN(C(=O)c2ccc(Sc3ccc(C)cc3)c(NC(C)=O)c2)CC1	-20%	-10%	i	-13%	i	-9%
Cc1ccc(-c2nc(CSCC(=O)Nc3cc(C)on3)c(C)o2)cc1	-5%	1%	23µM*	10%	i	-13%
CC[N+](C)(C)c1ccc(/C=C/c2ccncc2)cc1	x	x	i	x	2.3µM*	x
CC(/C=N/NC(=O)c1nnn(-c2nonc2N)c1CN1CCCCC1)=C\c1ccccc1	u	7.3µM*	i	u	u	u
Cc1nc2ccccc2n1CC(O)COc1ccc(C(=O)O)cc1 (configuration not stated)	x	x	i	x	i	x
Cc1cccc(C)c1N1C(=O)CC(Sc2ccccc2N)C1=O (configuration not stated)	-4%	x	u	-5%	i	x
CN(C)c1ccc(/C=c2\[nH]c(=O)/c(=C\c3ccc(N(C)C)cc3)[nH]c2=O)cc1	x	x	i	x	i	x

High-throughput results as filed in PubChem.
